# Assay outcomes (PubChem)
# Rows were chosen to be rich in hits. Some 4.6% of all compounds tested hit in one or more screens of this group.
# hgDAF-12 ag = agonists of H. glycines DAF-12 nuclear receptor. HEK293 GAL4-hgDAF12 UAS-luciferase reporter, agonist luminescence; normalized to butyrate control. activation, % at 6.8 µM. 370,000 tested, 1.8% active. AID 687014;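 active = activation above a cutoff set at the mean of all screened compounds plus 3 SD, cut at about 10% in these data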
# hcDAF12 agonist = H. contortus DAF-12 activation, primary screen; activation, % at 6.8 µM; HEK293 hcDAF-12 lit1-tk-luc reporter, luminescence; 0% DMSO, 100% Δ7-dafachronic acid; AID 652067; 370,000 tested, 1.4% active;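 active = activation above the mean of all tested compounds plus 3 SD, cut at about 5.5% in these data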
# ssDAF12 agonist = S. stercoralis DAF-12 activation, primary screen | AID 652126 | 370,000 tested, 1% active | activation, % at 6.8 µM | HEK293 ssDAF-12/GRIP1 lit1-tk-luc reporter, luminescence; % of 3 µM dafachronic acid response;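 active = activation above the mean over all tested compounds plus 3 SD, cut at about 0.9% in these data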
# Wee1 degr inh = blocks degradation of human Wee1 kinase; P30291; HeLa Luc-Wee1K328M stability, luciferase luminescence; 100% = proteasome inhibitor MG132 effect; reporter increase, % at 5 µM; 220,000 tested, 1.2% active;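 active = activation above the mean of all tested compounds plus 3 SD, set per screening run, cut at about 8.8% in these data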;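 note: cells exposed to compound for 20 h before luminescence read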
# Target sequence (P30291 whole entry K328M): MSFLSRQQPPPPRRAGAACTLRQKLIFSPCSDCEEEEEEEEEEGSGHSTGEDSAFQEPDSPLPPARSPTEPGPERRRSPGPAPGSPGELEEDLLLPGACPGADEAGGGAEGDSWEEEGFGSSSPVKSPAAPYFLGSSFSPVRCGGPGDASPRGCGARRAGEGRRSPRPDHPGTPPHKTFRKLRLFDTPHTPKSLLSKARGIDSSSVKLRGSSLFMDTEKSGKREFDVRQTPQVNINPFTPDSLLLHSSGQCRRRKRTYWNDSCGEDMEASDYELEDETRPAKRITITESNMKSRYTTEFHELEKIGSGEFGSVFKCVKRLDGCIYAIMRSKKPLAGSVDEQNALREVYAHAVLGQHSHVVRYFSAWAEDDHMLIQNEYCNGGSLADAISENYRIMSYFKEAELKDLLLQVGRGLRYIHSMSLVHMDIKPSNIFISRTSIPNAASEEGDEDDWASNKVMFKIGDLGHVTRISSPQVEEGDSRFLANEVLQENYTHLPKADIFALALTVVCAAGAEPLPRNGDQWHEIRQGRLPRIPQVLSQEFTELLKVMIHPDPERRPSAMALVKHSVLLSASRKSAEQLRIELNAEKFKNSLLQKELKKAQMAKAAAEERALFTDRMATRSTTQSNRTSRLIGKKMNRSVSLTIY
# DAX1 inh-1 = inhibitors of human orphan nuclear receptor DAX1 (NR0B1); 340,000 tested, 0.99% active; inhibition, % at 6.75 µM; P51843; HEK293 Gal4-DAX1 luciferase reporter, luminescence;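 active = inhibition above the mean over all tested compounds plus 3 SD, cut at about 4.2% in these data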;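 note: inhibition shows as a rise in luminescence from relieved DAX1 repression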
# DAX1 inh-2 = blocks DAX1 repression of SF-1 activated StAR promoter; HEK293T StAR-luciferase reporter, SF-1/DAX-1 repression relief; inhibition, % at 6.8 µM; 370,000 tested, 1.1% active; AID 652010;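 active = inhibition above the mean over all tested compounds plus 3 SD, cut at about 3.6% in these data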;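 note: higher inhibition means more luminescence from relief of DAX-1 repression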
# DAX1 conf = confirmation of human DAX1 (NR0B1) inhibitors. shares compounds with DAX1 inh-2. HEK293T StAR-promoter luciferase reporter, SF-1/DAX-1 repression. inhibition, % at 6.8 µM. 2,400 tested, 87% active. AID 652134;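 active = inhibition above the average of every tested compound plus 3 SD, cut at about 3.8% in these data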;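 note: active compounds raise luminescence by relieving repression of the StAR reporter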
# SF1 mutant ctr = nonselective inhibitor or artifact in SF-1 mutant DAX1 counter-screen; shares compounds with DAX1 inh-2; HEK293 StAR-luciferase, SF-1 AF2 mutant, luminescence; inhibition, % at 6.8 µM; 2,400 tested, 78% active; AID 652136;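 active = inhibition above the mean of all tested compounds plus 3 SD, cut at about 3% in these data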
# LXR ag = activates human LXR-beta, counter-screen for hcDAF-12 agonists; HEK293 Gal4-LXR tk-luc reporter, luminescence, 24 h; normalized: DMSO 0%, positive control 100%; AID 743027; shares compounds with hcDAF12 agonist; 3,400 tested, under 10 active; activation, % at 6.8 µM;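 active = mean percent activation of the reporter above a cutoff set as the average over tested compounds plus their standard deviation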
# hcDAF12 ag = confirmation of H. contortus DAF-12 agonists | 3,400 tested, 61% active | activation, % at 6.8 µM | HEK293 hcDAF-12 lit1-tk-luc reporter, luminescence; % of Δ7-dafachronic acid response | shares compounds with hcDAF12 agonist;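 active = mean activation across triplicate tests above the threshold derived from the earlier primary screen, cut at about 5.5% in these data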
# hgDAF12 conf = confirmation of H. glycines DAF-12 agonists; activation, % at 6.8 µM; 3,300 tested, 80% active; shares compounds with hgDAF-12 ag; HEK293 GAL4-hgDAF12 luciferase reporter, agonist mode; percent of butyrate response; AID 743050;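 active = mean activation over triplicate wells above the hit cutoff derived from the earlier primary screen, cut at about 11% in these data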
# LXR ag 2 = LXR-beta agonism as DAF-12 counter-screen. shares compounds with hgDAF-12 ag. HEK293 Gal4-LXR luciferase reporter, 24 h. activation, % at 6.8 µM. 3,300 tested, under 10 active;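 active = mean activation of the triplicate above a set limit carried over from the primary screen, none filed active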
# Numbers stand for hits; i = inactive; nt = no result shown.
SMILES,hgDAF-12 ag,hcDAF12 agonist,ssDAF12 agonist,Wee1 degr inh,DAX1 inh-1,DAX1 inh-2,DAX1 conf,SF1 mutant ctr,hgDAF12 conf,LXR ag 2,others
COc1ccccc1C1CC(=O)Nc2cc(C)c(C)cc21 (configuration not stated),i,i,i,nt,i,i,nt,nt,nt,nt,
CNc1nc(N2CCc3ccccc32)ncc1F,15,5.8,i,i,i,5.1,11,5.0,15,i,
Cc1cc(-c2cn3ccccc3n2)c(C)n1-c1ccccc1,14,5.7,i,i,i,4.6,17,5.4,i,i,
O=C(NCCS(=O)(=O)NCCc1ccccc1)c1ccc2c(c1)OCO2,15,5.6,1.1,nt,4.3,10,7.9,3.1,14,i,
Fc1ccc(-c2ccc3c(c2)C2CC3CCN2Cc2ccc3c(c2)OCO3)cc1 (configuration not stated),i,i,i,nt,i,i,nt,nt,nt,nt,
O=C1NC[C@@H](c2ccccc2)OC(=O)[C@@H](Cc2ccc(F)cc2)C/C=C\C[C@@H]1CC(=O)N(CCO)Cc1ccccc1,i,i,i,nt,i,i,nt,nt,nt,nt,
Cn1c(SCC(=O)Nc2ccc(C(=O)O)cc2)nnc1-c1ccccn1,i,i,i,nt,nt,i,nt,nt,nt,nt,
CSCc1ccc(C(=O)Nc2ccc(C(N)=O)cc2)cc1,13,i,i,i,i,5.3,9.6,5.0,13,i,
CC1Oc2ccccc2C=C1/C=N/Nc1ccc(C(=O)O)cc1 (configuration not stated),15,6.9,0.9,i,i,6.3,19,9.3,14,i,LXR ag=i;hcDAF12 ag=15
N#C/C(=N\Nc1ccccc1[N+](=O)[O-])C(=N)N1CCCCC1,14,7.9,1.0,i,7.4,8.0,14,8.1,18,i,LXR ag=i;hcDAF12 ag=8.6
CN(C)c1ccc(C(=O)NC2CCCCN(Cc3ccc(Cl)cc3)C2=O)cc1 (configuration not stated),i,i,i,nt,nt,i,nt,nt,nt,nt,
Cc1cc(/C=C\c2ccccc2)nc2ccccc12,15,10,i,i,5.6,6.0,6.4,4.1,17,i,LXR ag=i;hcDAF12 ag=8.6
Cc1cc(C)c2cc3c(N)c(C(=O)N4CCOCC4)sc3nc2c1,i,i,i,i,i,i,nt,nt,nt,nt,
C=CCn1c(=O)c(C(=O)Nc2ccccc2S(N)(=O)=O)c(O)c2ccccc21,15,12,1.1,i,i,5.8,10,4.0,11,i,LXR ag=i;hcDAF12 ag=i
CC(C)(C)C(c1nc2ccccc2[nH]1)n1c(-c2cccc(S(C)(=O)=O)c2)nc2ccccc21 (configuration not stated),16,i,i,nt,nt,16,7.7,9.5,12,i,
COc1ccc(-c2cc(-c3ccccc3)n[nH]2)c(O)c1,16,i,i,10,i,5.5,6.3,5.5,16,i,
N#CCC(=O)N/N=C/c1ccccc1Cl,i,i,i,i,i,i,nt,nt,nt,nt,
Nc1c(-c2ccccc2)cnc2cc(-c3ccccc3)nn12,22,i,0.9,i,5.6,6.0,16,7.7,26,i,
CN1CCN(C(=S)c2cn(Cc3cccc(F)c3)c3ccccc23)CC1,i,i,i,i,i,i,nt,nt,nt,nt,
Cc1cccc(-n2ncc3c(NC(C)C)ncnc32)c1,17,i,i,i,i,6.6,11,8.2,18,i,
Cc1ccc2nc(-c3ccc(NC(=O)COC(=O)c4ccc(Br)o4)cc3)sc2c1,28,18,3.0,i,5.7,6.6,9.7,4.2,24,i,LXR ag=i;hcDAF12 ag=13
COCCNc1nc(Nc2ccc(C)cc2C)c2sccc2n1,i,i,i,nt,nt,i,nt,nt,nt,nt,
O=C(/C=C/c1ccccc1Cl)Nc1cccc(O)c1,24,10,i,i,i,5.8,17,11,20,i,LXR ag=i;hcDAF12 ag=6.5
Brc1ccc(OCc2cn3ccccc3n2)cc1,20,i,i,i,i,6.5,9.2,4.6,16,i,
CCOC(=O)C1(Cc2cccc(F)c2)CCN(CC2CC2)CC1,i,i,i,i,i,i,nt,nt,nt,nt,
SMILES,hgDAF-12 ag,hcDAF12 agonist,ssDAF12 agonist,Wee1 degr inh,DAX1 inh-1,DAX1 inh-2,DAX1 conf,SF1 mutant ctr,hgDAF12 conf,LXR ag 2,others
Cc1cc(O)ccc1Nc1nc(-c2cccs2)cs1,17,i,1.0,i,i,5.5,9.3,4.7,21,i,
CCOc1ccc(C(=O)NC(C(=O)NCC(c2cccs2)N(C)C)C(C)C)cc1 (configuration not stated),i,i,i,nt,i,i,nt,nt,nt,nt,
CN(c1ccc(O)cc1)c1nc(-c2cccs2)cs1,19,i,i,i,i,7.7,8.7,3.6,14,i,
Cc1ccsc1CN(C)CC(=O)N(C)CC(=O)Nc1c(Cl)cccc1Cl,i,i,i,nt,i,i,nt,nt,nt,nt,
CCOC(=O)[C@]12CCCC=C1N(Cc1ccco1)C(=O)[C@H](CC(=O)NCCCCc1ccccc1)C2,i,i,i,nt,nt,i,nt,nt,nt,nt,
N#C/C(=N\Nc1ccc(Cl)cc1)C(=N)N1CCCCCC1,18,i,i,i,10,7.6,22,8.8,24,i,
NC(=O)NN=C1CC2CC1C1C=CCC21 (configuration not stated),i,i,i,nt,i,i,nt,nt,nt,nt,
COc1ccc(C(=O)NCCNc2ccccc2[N+](=O)[O-])cc1,19,i,i,i,i,8.0,14,6.7,15,i,
CC(C)Nc1ncnc2c1ncn2[C@H]1CN(Cc2ccccc2)C[C@@H](CO)O1,i,i,i,nt,nt,i,nt,nt,nt,nt,
CCOC(=O)c1ccc(NC(=O)N2CCCCC2)cc1,nt,nt,nt,i,i,nt,nt,nt,nt,nt,
CCOC(=O)N1CCN(C(=O)C[C@H]2C[C@@]3(C(=O)OC)C(=C[C@H](COCc4ccccc4)O[C@@H]3C)N(Cc3ccccc3)C2=O)CC1,i,i,i,nt,nt,i,nt,nt,nt,nt,
O=C(CN1CCCC1)Nc1cccc(Cl)c1Cl,i,i,i,nt,i,i,nt,nt,nt,nt,
CCOC(=O)[C@]12CCCC=C1N(CCCOC)C(=O)[C@@H]2CC(=O)NCc1cccs1,i,i,i,nt,nt,i,nt,nt,nt,nt,
CCCCN1C(=O)C(NC(=O)CC(C)C)(C(F)(F)F)C2=C1CC(C)(C)CC2=O (configuration not stated),i,i,i,i,i,i,nt,nt,nt,nt,
O=C(Nc1ccc2c(c1)OCCO2)C1C(c2ccccc2)=Nc2ccccc2N1C(=O)c1cccnc1 (configuration not stated),20,11,i,nt,nt,13,20,7.9,12,i,LXR ag=i;hcDAF12 ag=7.1
Fc1ccc2nc(N3CCCC3)sc2c1,28,i,i,i,i,5.2,7.9,5.0,15,i,
O=C1CN(c2ccc(F)cc2)C(=S)N1c1ccccc1,i,i,i,nt,i,i,nt,nt,nt,nt,
